According to ChEMBL document CHEMBL4888484, “Replenishing the malaria drug discovery pipeline: Screening and hit evaluation of the MMV Hit Generation Library 1 (HGL1) against asexual blood stage Plasmodium falciparum ,using a nano luciferase reporter read-out” (2022):
In all, about 150,000 compounds went through this assay and about 540 (0.36%) showed an effect of 50% or more. Only a selection was taken, and strong results are over-represented in it overall.

tested on: Plasmodium falciparum; experiment: Primary screen in NF54 nanoGlo assay, in single point, at 2uM, 72h; a lower Z score goes with more inhibition; type: functional, Erythrocyte; conditions: timepoint 72 hour

Compound	% Inhibition [%]	Z score
O=C(Cc1n[nH]c(=O)c2ccccc12)N[C@H]1CCCc2c1[nH]c1c(Cl)cccc21	3	-0.39
CC(C)(C)[C@H]1CCc2c(sc(NC(=O)C3(F)C(F)(F)C(F)(F)C(F)(F)C(F)(F)C3(F)F)c2C#N)C1	77	-6.03
CCn1cc(-c2nc(-c3ccccc3C)no2)c(=O)c2cc(F)c(N3CCOCC3)cc21	40	-3.29
CC(C)(Oc1cc2c(cc1-c1cncc(C3CC3)c1)CCO2)C(=O)O	-1	0.1
CCNC(=O)N[C@H]1CCN(C2CCCCCC2)C1	1	-0.09
CCOC(=O)c1nsc(Cl)c1Cl	4	-0.44
COCCC(CNC(C)c1nccnc1C)NC(=O)OC(C)(C)C (configuration not stated)	-12	1.51
c1csc([C@@H]2CN(c3ncnc4sccc34)CCO2)n1	5	-0.74
Cc1cccc(NCc2ccc(N3N=C(c4ccccc4)C[C@H]3c3ccccc3)cc2)c1	-1	0.11
CCN1CCN(C2CCN(Cc3c[nH]c4ccccc34)CC2)CC1	5	-0.83
Cc1cc(C)c2nc(N3CCC(C(=O)NC4CCCCCC4)CC3)sc2c1	-8	1.22
c1ccc(-c2nc(CN3CCCCCCC3)cs2)cc1	-10	1.49
OCC1(CN2CCCC2)CCN(Cc2ccc(Cl)cc2)CC1	2	-0.36
O=C(N[C@H]1CCS(=O)(=O)C1)c1cccc(Oc2cccc(C(F)(F)F)c2)c1	-25	2.94
C[C@@H](C(=O)N(C)CC1(CO)CCCC1)N1CCN(C)CC1	-13	1.47
COc1ccnc(-c2cc(O)cc(CC[C@H]3CCCCN3)c2)n1	-4	0.49
CCN(c1noc(C2CCN(C(=O)C(C)C)CC2)n1)C(C)C	-18	2.32
Cc1cc(C)c2nc(C)cc(Nc3ccc(O)cc3)c2c1	85	-12.86
NC(=O)C1CCN(C(=O)Cc2ccc(-c3ccccc3)cc2)CC1	-4	0.36
CC(=O)c1cccc(-c2ccc3c(cnn3CC(=O)Nc3ccnn3C)c2)c1	-12	1.94
CC(C)(C)OC(=O)N1CC2CC1C2C(=O)NCC1CCCO1 (configuration not stated)	14	-1.67

Compound	% Inhibition [%]	Z score
CCc1cccc(NC(=O)N2CCN(C3=CC4=NC[C@H](C)N4C=N3)CC2)c1	58	-5.02
Cc1nn(-c2ccc(Cl)cc2)cc1-c1noc(C(=O)NC2CCC(C)CC2)n1 (configuration not stated)	-10	1.19
Cc1ccc(NC(=O)N2CCC(C(NC(=O)c3ccccc3)C(=O)N3CCCCC3C)CC2)cc1 (configuration not stated)	70	0.76
O=C(NCCCOCC(F)(F)F)NC1CCCC2OCCC12 (configuration not stated)	-14	1.44
CC(C)N1CC[C@H](NCCc2ccccc2)C1	-6	0.77
COc1ccc(-c2csc(-c3nc(-c4cccc(Cl)c4)cs3)n2)cc1	-13	1.47
CCn1nc(C)cc1C(=O)N[C@H]1CC2(CCCCC2)Oc2ccccc21	-13	1.49
Cc1cc[n+]2c(-c3ccccc3)cc(-c3ccccc3)nc2c1	60	-11.27
CCNCc1cccc(Cl)c1Cl	4	-0.5
CCCc1nc2ncnn2c(O)c1NC(=O)Nc1ccccc1Br	2	-0.44
COCC(=O)N[C@H]1CO[C@H]2[C@@H]1OC[C@@H]2Nc1nccc(-c2ccc(OC)cc2)n1	-5	0.87
CN(CC(c1ccccc1)c1ccccc1)[C@H]1COC[C@@H]1O	-10	1.87
CCC1([C@@](O)(C#CCN(Cc2ccccc2)C(C)(C)C)c2ccccc2)CCCC1	33	-3.73
COc1ccnc(CN2CCC[C@H](c3nc(-c4ccccc4)c[nH]3)C2)c1OC	69	-7.6
Cc1ncsc1Cn1ccn2nc(C(F)(F)F)cc2c1=O	15	-1.93
CNc1cc(C)nc(N2C[C@H](C)[C@@](O)(C3CC3)C2)n1	7	-1.4
O=C(Nc1ccnn1C1CCC1)c1ccc(-c2cn[nH]c2)cn1	-10	1.42
Cc1nn(C)cc1CN(Cc1ccncc1)C1CCCCC1	8	-1.12
OCCn1nc(Cc2cccs2)nc1CCN1CCCCCCC1	-16	2.13
Cn1n[n+](CC(=O)Nc2ccccc2Cl)c2ccccc21	41	-0.29
O=C1NC(c2ccc(NC(=O)c3cccc4ccccc34)cc2)(c2ccc(NC(=O)c3cccc4ccccc34)cc2)c2ccccc21	23	-3.32

Compound	% Inhibition [%]	Z score
COCCN1CCC[C@@]2(CCN(Cc3cnn(-c4ccc(Cl)cc4)c3)C2)C1	-9	1.21
CCC(C)(CC)[C@@](O)(C#CC[N+]1(Cc2ccccc2)CCCCC1)c1ccccc1	38	-1.99
Cc1cccn(CC(=O)N2CCC(=O)[C@@H](C)C2)c1=O	2	-0.36
Cc1noc2ncnc(NC[C@](C)(O)c3cccc(F)c3)c12	-7	1.41
CC(C)c1cc(=O)[nH]c(-n2nc(C3CC3)cc2NC(=O)c2ccc(F)c(F)c2)n1	5	-0.72
O=C(NC[C@H]1CCCN1c1ccccc1)c1ccccc1Br	-13	2.53
CCOc1cc(-c2cc(-c3ccccc3O)nc3ccc4ccccc4c23)cc(Br)c1O	82	-8.45
COc1ccccc1-c1cc2nc(C)cc(N3CCN(Cc4ccccc4)CC3)n2n1	-10	1.85
COc1ccc(CNC(=O)CCc2c(C)nn(-c3ccc4nnc(C)n4n3)c2C)c(OC)c1	5	-0.63
COc1nc(-c2cccc(C(=O)N3C[C@@H]4CC[C@H](C3)C(=O)N4)c2)ncc1F	68	-12.2
COc1ccc(CCNC(=O)c2cc3c(=O)[nH]c(C)cn3n2)cc1OC	61	-7.83
Cc1cc(CS(=O)(=O)[C@@H](C)C(=O)NCc2ccccc2)on1	-12	2.41
CCCN(CCC)C[C@H](O)COc1c(Cl)cccc1Cl	-6	0.67
O=C(c1cc(-c2ccccc2)n[nH]1)N1CCC(N2CCC(Oc3ccccc3F)CC2)CC1	-12	1.48
CCc1nnc(CNC(=O)C(=O)c2ccco2)o1	-5	0.65
Cc1c(F)cccc1NC(=O)N1CCN(C2=CC3=N[C@@H](C)CN3C=N2)CC1	57	-7.99
Cc1ccc(-c2cc(O)cc(CC[C@H]3CCCCN3)c2)c(C)n1	61	-8.76
CC(C)CNC(=O)[C@H](C)NCCn1cccn1	-2	0.23
Cc1c(C(=O)NC[C@H]2CCCOC2)[nH]c2c(Cl)cccc12	-9	1.62
COc1ccc(CNCCC2C(C)CN(C)C(C)C2Cc2ccccc2)cc1 (configuration not stated)	55	-7.17
CCN1C[C@H](Nc2ncnc3sc(C)cc23)[C@@H](OC)C1	-9	1.14

Compound	% Inhibition [%]	Z score
CC(C)C(=O)Nc1ccc(-c2cc(-c3ccc(NC(=O)C(C)C)cc3)nc(-c3ccncc3)n2)cc1	38	-10.15
Clc1ccc(Cn2cc(CNCCCn3ccnc3)c3ccccc32)c(Cl)c1	98	-10.9
COc1ccccc1NC(=O)C1C(=O)NC23CCCCC2C1c1ccccc1O3 (configuration not stated)	-8	1.04
CCNc1nc(C)cc(NCCNC(=O)c2cccc(Cl)c2)n1	23	-3.44
CC(=O)Nc1c(-c2ccc(F)cc2)c(C)nn1-c1ccc(C(=O)Nc2nc(C)cs2)cc1	-1	0.19
Cc1cn2nc(C(=O)NCCc3ccccc3)cc2c(=O)[nH]1	3	-0.45
COc1ccccc1-n1c(=O)[nH]c2nc(NCc3cccnc3)ncc2c1=O	1	-0.13
O=S(=O)(c1cccc(F)c1F)N1CCN(Cc2nccn2C(F)F)CC1	-4	0.57
CC(C)Cn1c(CC2(CC(=O)NC3CCOCC3)CCCC2)nc2cccnc21	-12	1.81
COc1ccc(C)c2sc(N(CCCn3ccnc3)C(=O)Cc3ccc(F)cc3)nc12	78	-7.85
Cc1nonc1CC(=O)NCCCn1ccnn1	-4	0.49
Cc1ccccc1CC(=O)N[C@H]1CCCCNC1=O	0	0.03
CS(=O)(=O)N1CCC(Nc2ncnc3cc(Cl)ccc23)CC1	18	-2.07
CC(C)c1cccc(Nc2nc3ccncc3n(C(C)C)c2=O)c1	91	-8.7
O=C(NCc1c(F)cccc1Cl)c1cnc(-c2cccnc2)nc1	-19	1.75
O=S(=O)(CCO)c1ccc(NCc2ccc(Cl)s2)cc1	-5	0.74
FC(F)(F)c1ccc(-c2nc(CN(Cc3ccccc3)Cc3ccccc3)cs2)cc1	0	0.08
Cc1c(C)n(C[C@@H](O)Cn2ccnc2C)c2c(Cl)cccc12	-5	0.7
